Most compounds without a hit are left out; they make up all but 6.5% or so of the library.
MARV entry inh – Marburg virus entry inhibition; Potency, µM (top dose mostly 37.8 µM), actives largely listed as inhibitors; Marburg virus pseudotyped entry inhibition, cell reporter; 1.8% of 300,000 active; calls by dose curve; tested in HEK293 cells
Lassa entry inh – Lassa virus entry inhibition; Lassa virus pseudotype entry inhibition, cell reporter; Potency, µM (top dose mostly 37.9 µM), actives largely listed as inhibitors; 1.2% of 300,000 active; calls by dose curve; tested in HEK293 cells; further: nearly all actives have a fitted effect of over 50% in size
HCMV antiviral – human cytomegalovirus inhibition; HFF cells, HCMV-luciferase reporter, 72 h; hits give low values; activity change, negative = inhibition, % at 57.5 µM; 4.5% of 410,000 active; in the data active means activity change below about -60%; inconclusive means no clear call, values can overlap the other calls; inactive means above about -39%
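Two compound doses tested in HFFs infected with HCMV-luciferase, MOI 1 PFU/cell, 72 h at 37C. Lysate luminescence read with OneGlo; data normalized against buffer-only and 10uM Salinomycin inhibitor controls.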
FMDV inh – foot and mouth disease virus antiviral activity. FMDV antiviral cell-based qHTS. Potency, µM (highest dose often 57.9 µM), most hits filed as inhibitors. 1.2% of 410,000 active; calls by dose curve; tested in HEK293T cells; further: read-out not given here; nearly all actives have a fitted effect of over 45% in size
Vaccinia mCherry – inhibitors of vaccinia virus infection (mCherry reporter signal) | Vaccinia virus mCherry reporter infection, fluorescence | Potency, µM (doses to about 36.5 µM), usual class: inhibitors | 0.63% of 310,000 active; calls by dose curve; tested in A549 cells; further: nearly all actives have a fitted effect of over 35% in size
VACV Venus inh – vaccinia inhibition (Venus reporter) | Vaccinia virus Venus reporter expression, fluorescence | Potency, µM (top dose mostly 36.5 µM), usual class: inhibitors | 0.46% of 330,000 active; calls by dose curve; tested in A549 cells; further: nearly all actives have a fitted effect of over 30% in size
A number is an active result; n = inactive; u = inconclusive; x = not tested or not shown; + = active, no number; ! = a repeat was not active; [ ] = dose if it differs, or a comment.

SMILES	MARV entry inh	Lassa entry inh	HCMV antiviral	FMDV inh	Vaccinia mCherry	VACV Venus inh
Cc1c(C)n(C(=O)CN2CCN(c3ccccn3)CC2)c2ccccc12	u	n	n	31.6µM	x	n
CC(=O)Nc1ccc(Sc2ccc([N+](=O)[O-])o2)cc1	u	u	-98.2	35.5µM	n	n
Cc1nn(Cc2ccccc2)c(C)c1NC(=O)c1noc2c1CCc1ccccc1-2	n	x	x	u	u	u
CCOC(=O)c1c(C)[nH]c(C)c1S(=O)(=O)NCC(=O)N1CCN(c2ccccc2OC)CC1	x	n	n	n	n	n
Nc1cc(=O)[nH]c2c1CCC2	x	x	x	x	n	n
COc1cc(C(=O)NC(c2ccccc2)c2ccccc2)cc(Cl)c1OC	n	n	n	n	n	n
CCOCCCn1c(C)nc2c(c1=O)c1nc3ccccc3nc1n2CCC1=CCCCC1	10µM	u	u	u	x	n
COc1ccccc1N1CCN(c2ncnc3c2nc2n3CCCC2)CC1	n	n	n	u	n	n
Fc1cccc(COc2ccc(Nc3ncnc4sc(-c5cccs5)cc34)cc2Cl)c1	x	16µM	x	x	x	x
C[C@@]12CCC(O)C[C@H]1CCc1ccccc12 (some centres not stated)	x	x	x	n	n	n
S=C(NCCc1ccccc1)Nc1ccc(Br)cc1	u	n	-75	n	n	n
O=C(O)c1cc(N=Nc2c(O)ccc3ccccc23)cc(C(=O)O)c1	n	u	n	n	x	x
C=C(C)CNC(=S)N/N=C(\C)c1ccc(OC)cc1	u	u	-70	n	u	n
COc1cc(CSc2nnnn2-c2ccc(C)cc2)cc(OC)c1OC	u	3.66µM	-88.8	x	n	n
Cc1ccc(C)c(OCC(=O)NCCNC(=O)COc2cc(C)ccc2C)c1	n	n	n	n	x	x
COc1cc(C(O)CO)ccc1O (configuration not stated)	u	n	n	n	n	n
Clc1ccccc1-c1nc(-c2ccccc2)n[nH]1	n	u	n	n	x	x
CCOC(=O)c1c(C)c(-c2ccccc2)n(CC(=O)Nc2cc(C)cc(C)c2)c1C	n	x	-96.8	n	n	u
CN1CCN(c2ncc3nc(-c4ccccc4)c(=O)n(CCC#N)c3n2)CC1	x	x	x	n	x	x
C[C@@H]1NC(=O)/C(=C\c2ccccc2Cl)NC1=O	n	n	u	n	n	n
COCCCNC(=O)c1sc2ncnc(N3CCc4ccccc4C3)c2c1C	8.2µM	u	n	u	x	x
O=C(Nc1ccc2nc3n(c(=O)c2c1)CCCCC3)c1c(F)ccc([N+](=O)[O-])c1F	7.08µM	u	-100.4	10µM	u	u
O=C1c2cccc3cccc(c23)C(=O)N1CCN1CCN(CC(O)COc2ccc3ccccc3c2)CC1 (configuration not stated)	u	u	-63	u	n	n
COc1ccc(N2CCN(C(=O)c3c(C)oc4ncn(CC(C)C)c(=O)c34)CC2)cc1	x	n	n	n	n	n
CCCCCCCC#Cc1ccccc1C=NS(=O)c1ccc(C)cc1 (configuration not stated)	n	x	x	x	x	x
SMILES	MARV entry inh	Lassa entry inh	HCMV antiviral	FMDV inh	Vaccinia mCherry	VACV Venus inh
C[C@]12CCC3C(CC[C@]4(O)CC(O)CC[C@@]34C=O)[C@]1(O)CCC2C1=CC(=O)OC1 (some centres not stated)	x	x	x	u	u	10µM
O=S(=O)(c1ccc2ccccc2c1)N1CCN(c2nc(-c3ccccc3)nc3ccccc23)CC1	x	x	x	x	n	n
COc1cccc(-c2cc(C(=O)Nc3ccncc3)c3ccccc3n2)c1	u	n	n	u	n	n
C/C(=N\NC(=S)Nc1cc(S(=O)(=O)N2CCOCC2)ccc1Cl)c1ccccc1F	u	u	-91.5	12.6µM	n	n
Cc1ccc(Sc2ccc([N+](=O)[O-])cc2[N+](=O)[O-])nc1	u	u	n	u	u	n
COc1ccc(CN(CCC(c2ccc(F)cc2)C2CCOC(C)(C)C2)C(=O)c2ccco2)cc1 (configuration not stated)	7.9µM!	u	n	u	n	n
O=S(=O)(/C=C/c1ccccc1)N1CCN(c2nc(-c3cccnc3)nc3ccccc23)CC1	11µM	u	u	n	n	n
O=[N+]([O-])c1ccc2nc(CO)[nH]c2c1	x	x	x	x	n	n
Cn1c(=O)c(=O)n(C)c2cc(N3CCCCC3)c(NS(=O)(=O)c3ccc([N+](=O)[O-])cc3)cc21	x	x	+	n	n[7.34 µM]	n[7.34 µM]
O=C(COC(=O)c1ccccc1C(=O)c1ccccc1)Nc1ccc(SC(F)F)cc1	u	16µM	n	u	n	n
O=C(C[N+]1(CCO)CCOCC1)c1cccs1	x	x	x	x	n	n
CC(Oc1ccc2c(-c3ccccc3)cc(=O)oc2c1)C(=O)NC(Cc1c[nH]c2ccc(O)cc12)C(=O)O (configuration not stated)	x	x	-76.7	n	n	n
CCOc1ccccc1C(=O)N(Cc1cccs1)c1ccc(Cl)cc1	n	n	n	n	n	n
CC(=O)N1[C@@H]2c3ccc(-c4cccnc4)c(=O)n3C[C@@H]2[C@@H](CO)[C@@H]1C(=O)NCc1ccccc1Cl	x	x	n	x	x	x
CCCCCCc1cc2cc(-c3nnc(-c4cc(OC)c(OC)c(OC)c4)o3)c(=O)oc2cc1O	n	n	x	n	x	x
Cc1cccc(N2CCN(C(=O)CCC(=O)N3Cc4ccccc4Oc4ncccc43)CC2)c1C	u	u	-93.7	u	u	n
Cc1ccc2c(CN3CCN(C(=O)c4ccc(F)cc4)CC3)cc(=O)oc2c1	n	n	n	n	n	n
Cc1cc(C)cc(N(CCC#N)C(=O)CSc2nc3ccccc3c(=O)[nH]2)c1	10µM	u	n	n	n	n
COc1ccc(C(=O)CSc2nn3c(=O)c(C(C)(C)C)nnc3s2)cc1	n	n	n	14µM	x	n
Cc1ccc(S(=O)(=O)N2CCC(=O)N(CCOCc3cccc(Cl)c3)CC2)cc1	n	n	-64	n	n	n
CC(C)Nc1oc(-c2ccccc2)nc1-c1ccc(C(F)(F)F)cc1	n	x	x	x	x	x
Cc1nn(Cc2cccc(F)c2)c(C)c1NC(=O)c1ccc(COc2ccccc2Cl)cc1	n	n	-76	u	11µM	13µM
CCOC(=O)c1c(NC(=O)CN2CCN(S(=O)(=O)c3cc(Cl)ccc3Cl)CC2)sc(C(=O)N(C)C)c1C	x	x	-90	u	x	x
COC(=O)c1ccc(C(=O)OC)c(NC(=O)CN2CCN(c3ccccc3)CC2)c1	9.2µM	u	n	n	n	n
CC(C)c1ccc(NC(=O)N2CCc3nc(NCc4cccc(Oc5ccccc5)c4)ncc3C2)cc1	x	x	-87	n	n	n
SMILES	MARV entry inh	Lassa entry inh	HCMV antiviral	FMDV inh	Vaccinia mCherry	VACV Venus inh
CCOc1ccccc1NC(=O)C(NS(=O)(=O)c1ccc2c(c1)CCC(=O)N2)c1ccccc1 (configuration not stated)	n	u	n	n	n	n
COc1cccc(NC(=O)Nc2cccnc2)c1	x	x	n	n	x	x
Cc1ccc(NC(=O)Cn2c(=O)n(CCCCC(=O)NCc3ccccc3Cl)c(=O)c3ccccc32)cc1	u	n	n	n	n	n
CCOC(=O)c1c(CSc2ccc(C)cc2)oc2ccc(O)cc12	n	u	n	22µM	n	u
Cc1ccc(S(=O)(=O)N2CCN(C(=O)N(c3ccccc3)c3ccccc3)CC2)cc1	18.3µM	u	u	n	x	x
CCN(Cc1ccncc1)C(=O)C1CCN(S(=O)(=O)c2cccs2)CC1	n	u	-107	n	x	x

Assay outcomes as filed in PubChem.
